# High-throughput results: PubChem, National Center for Advancing Translational Sciences (NCATS)
# Most compounds without a hit are left out; they make up all but 9.2% or so of the library.
# LMNA splice mod: LMNA splicing modulation; HeLa LMNA splicing GFP/RFP minigene ratio, 48 h; 200,000 compounds, 0.01% hits; Potency, µM (highest dose often 46.1 µM), inactives show at the top dose ratio change, negative = inhibition, usual class: inhibitors; active = well fitted inhibition curve with a large enough effect in the signal ratio, with a control signal flat, not every such curve was filed as active; inconclusive = small, poorly fitted or top-dose-only effect, or effect the other way, or a change in a side signal; the % refers to the signal ratio; note: % is set by controls: 0 for no effect and ±100 for the full control effect
#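 S3 HeLa stable clones carrying a lamin A-EGFP splicing minigene plus DsRed2 were seeded at 600 cells/well in Opti-MEM with 2% FBS, pin-dosed and incubated 48 h at 37°C. Acumen cytometry (488 nm) gave the GFP/RFP total-intensity ratio.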
# HTT ATP protect: protects HTT-Q103 PC12 cells, measured by ATP; PC12 HTT-Q103 induced, cytoprotection, ATP luminescence, 40 h; Potency, µM (series often up to 56.4 µM), for inactives: cytoprotection (ATP increase), actives largely listed as activators; 230,000 compounds, 0.14% hits; AID 1471; active = well fitted curve in the direction sought with a large enough effect; inconclusive = small, poorly fitted or top-dose-only effect, or another doubt; inactive = no such curve, though single readings can be large; an effect the other way counts as inactive or inconclusive; note: % of control where 0% means no effect; nearly all actives have a fitted effect of over 45% in size
#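 Stable PC12 Q103-GFP cells in serum-supplemented, phenol red-free DMEM; induction by tebufenozide at 100 nM final; compound dose series; cell viability quantified luminescently from ATP.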
# HTT aggregate: mutant huntingtin aggregation inhibition. PC12 HttQ103-GFP aggregates, Acumen cytometry, 40 h. Potency, µM (series often up to 46.1 µM), for the others: at the top dose activity change, negative = inhibition, actives largely listed as inhibitors. 220,000 compounds, 1.1% hits. AID 1688; active = well fitted curve in the direction sought with a large enough effect; inconclusive = small, poorly fitted or top-dose-only effect, or another doubt; inactive = no such curve, though single readings can be large; an effect the other way counts as inactive or inconclusive; note: % is set by controls: 0 for no effect and ±100 for the full control effect; nearly all actives have a fitted effect of over 60% in size
#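 Huntingtin Q103 exon 1–GFP aggregates in induced PC12 cells (100 nM tebufenozide) were quantified by cytometry from lysates, with compounds dosed in titration.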
# HPGD block: inhibitors of human 15-hydroxyprostaglandin dehydrogenase (HPGD). 150,000 compounds, 4.3% hits. Potency, µM, inactives show at the highest dose activity change, negative = inhibition, most hits filed as inhibitors. purified HPGD, NADH fluorescence kinetic, PGE2 substrate. P15428; note: % is set by controls: 0 for no effect and ±100 for the full control effect
# Target sequence (P15428 whole entry, looked up): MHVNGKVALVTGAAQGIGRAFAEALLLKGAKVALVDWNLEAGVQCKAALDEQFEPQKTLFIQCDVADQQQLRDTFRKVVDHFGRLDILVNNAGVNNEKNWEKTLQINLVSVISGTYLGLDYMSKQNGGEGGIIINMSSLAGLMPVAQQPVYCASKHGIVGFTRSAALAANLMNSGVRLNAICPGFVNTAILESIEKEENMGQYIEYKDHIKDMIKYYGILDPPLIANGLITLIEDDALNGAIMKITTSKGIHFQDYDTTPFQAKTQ
#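 20 nM HPGD preincubated 15 min at room temperature with compound in 50 mM Tris-HCl pH 8, 0.01% Tween 20. Started with 1 mM NAD+ and 30 uM prostaglandin E2; NADH fluorescence (360/450 nm) read 5 times over 30-s intervals, last minus first.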
# ALDH1A1 block: blocks purified human ALDH1A1 activity | P00352 | Purified ALDH1A1, NADH fluorescence, propionaldehyde substrate | Potency, µM (titrated, usually from 75.3 µM), without a hit: at the highest dose activity, negative = inhibition, most hits filed as inhibitors | 220,000 compounds, 7.3% hits;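 note: plate controls were no enzyme wells and a reference inhibitor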
# Target sequence (P00352 whole entry, looked up): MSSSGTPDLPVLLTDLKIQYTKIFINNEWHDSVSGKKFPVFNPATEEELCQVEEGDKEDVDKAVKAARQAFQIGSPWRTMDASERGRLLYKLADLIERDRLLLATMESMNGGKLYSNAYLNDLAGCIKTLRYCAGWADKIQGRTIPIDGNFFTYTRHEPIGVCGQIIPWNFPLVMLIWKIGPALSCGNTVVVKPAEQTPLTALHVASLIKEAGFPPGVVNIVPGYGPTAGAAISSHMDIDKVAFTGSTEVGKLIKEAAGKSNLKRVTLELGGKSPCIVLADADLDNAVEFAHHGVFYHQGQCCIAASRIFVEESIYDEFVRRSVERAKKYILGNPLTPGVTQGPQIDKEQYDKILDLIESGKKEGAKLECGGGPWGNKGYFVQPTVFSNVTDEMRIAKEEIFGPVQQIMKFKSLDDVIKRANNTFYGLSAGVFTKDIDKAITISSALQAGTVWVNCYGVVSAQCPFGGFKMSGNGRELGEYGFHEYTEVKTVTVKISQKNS
# KDM4E inh: blocks human JMJD2E demethylase activity; Potency, µM (doses to about 57.1 µM), without a hit: top-dose activity change, negative = inhibition, hits mostly inhibitors; JMJD2E catalytic domain, FDH-coupled NADH fluorescence (FDH is formaldehyde dehydrogenase); 230,000 compounds, 1.6% hits;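 note: 0% = wells with enzyme and -100% = buffer wells without enzyme; nearly all actives have a fitted effect of over 50% in size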
# The depositor's hits bear a star; ? = inconclusive; . = not tested or not shown; [ ] = dose if it differs, or a comment. Unless noted, calls come from the whole dose curve; as a rule, active = well fitted inhibition curve with a large enough effect (not every such curve was filed as active); inconclusive = small, poorly fitted or top-dose-only effect, or another doubt; inactive = no such curve, though single readings can be large or run the other way. Potency is the fitted concentration of half-maximal effect.
SMILES,LMNA splice mod,HTT ATP protect,HTT aggregate,HPGD block,ALDH1A1 block,KDM4E inh
O=C(NCc1ccco1)c1ccc(N2CCCCC2)c([N+](=O)[O-])c1,?,.,-8.5%,31.6µM*,?,-16.6%
NC(=O)CSc1nccn1Cc1ccc(Cl)cc1,10.8%[46 µM],20.3%[10 µM],2.7%,.,5.1%,10.8%
COc1ccc(OC)c(NC(=O)CCN2CCN(c3ccccc3F)CC2)c1,-0.7%,18.4%[10 µM],-9.6%,-11.2%,9.4%,-9.1%
O=C1C2C3C=CC(CC3)C2C(=O)N1/N=C/c1ccco1 (stereo not drawn),.,-68.8%,9.6%,.,?,2.9%
Cc1cc(Nc2ccccc2)n(-c2ccccc2)n1,28.0%,-5.2%,2.7%,17.8µM*,-1.4%,-4.5%
COc1ccc(OC)c(-n2c(SC)nnc2-c2c[nH]c3ccccc23)c1,-9.0%,-17.4%,12.0%,17.8µM*,?,-3.5%
O=c1c2ccccc2sn1-c1ccc(S(=O)(=O)N2CCCC2)cc1,-2.0%,13.8%[10 µM],15.5%,0.708µM*,0.891µM*,?
CSc1cccc(NC(=O)CN(C)S(=O)(=O)c2ccc3c(c2)CCCN3C(C)=O)c1,10.5%[46 µM],.,.,.,.,.
O=C(O)C1C2C=CC(C2)C1C(=O)Nc1ccc(C(=O)N2CCCCC2)cc1 (stereo not drawn),0.5%,-8.1%,-5.3%,1.26µM*,?,-3.5%
O=C(CSCc1ccccc1)NNC(=S)Nc1cccc(Cl)c1Cl,-9.5%,23.2%[10 µM],?,-9.9%,3.55µM*,7.7%
Cc1noc(C)c1C(=O)Nc1sc(C)c(-c2ccccc2)c1C#N,?,-31.1%[0.074 µM],4.5%,-28.7%,10µM*,1.2%
Cc1ccc(S(=O)(=O)/N=C(\CN2CCCCC2)N2CCOCC2)cc1,16.0%,-9.1%,21.3%,-4.2%,11.2µM*,6.7%
CN1/C(=C\C(=O)Nc2ccc(F)cc2)C(C)(C)c2ccccc21,-20.9%,-24.5%[10 µM],6.31µM*,.,-2.4%,?
Cc1ccc(S(=O)(=O)CC(=O)Nc2nc3c(C)cccc3s2)cc1,0.4%[46 µM],.,.,.,.,.
O=C(c1ccncc1)N1CCC2(CC1)CN(c1ccccc1)C2,.,-15.5%,.,-4.9%,?,.
Cc1ccc2cc(C)c(SCC(=O)Nc3ccc(S(=O)(=O)N4CCCC4)cc3)nc2c1,.,25.7%[10 µM],10.3%[9.22 µM],.,.,-12.9%
N[C@@H]1C(O)OC(CO)C(O)C1O (stereo partly drawn),16.2%,-44.4%,-7.0%,-3.4%,14.3%,-0.3%
NNc1ccc(Cl)nn1,.,1.8%[10 µM],-12.9%[9.22 µM],.,17.8µM*,-11.9%
NC(=O)c1ccc(N2CCN(c3ccc(O)cc3)CC2)c([N+](=O)[O-])c1,?,8.9%[10 µM],-30.3%,.,15.8µM*,-20.1%
O=C(c1ccc2c(c1)C(=O)N(CCCO)C2=O)c1ccc2c(c1)C(=O)N(CCCO)C2=O,-2.7%,-0.9%,-13.8%,-9.2%,?,11.0%
COC(=O)NC(/C=C/c1ccco1)[C@@]1(C(=O)OC)CCCC1=O (stereo partly drawn),.,-14.1%[10 µM],.,.,-9.4%[13.5 µM],.
Cc1cccc(-c2ccc(C=Nc3c(C)n(C)n(-c4ccccc4)c3=O)o2)c1,6.1%,-3.7%,-4.6%,-26.6%,11.2µM*,-17.7%
Cc1ccc(NC(=O)CSc2nnc(-c3n[nH]c4ccccc34)n2-c2ccccc2)c(C)c1,?,8.7%[10 µM],-12.3%,-12.2%,20µM*,-0.6%
CC1(C)[C@@H](O)CC[C@@]2(C)[C@H]1CC[C@]1(C)[C@H]2C(=O)C=C2[C@@H]3C[C@@](C)(C(=O)O)CC[C@]3(C)CC[C@@]21C,.,-5.2%,.,.,.,.
CCN(CC)C(=O)c1ccc(S(=O)(=O)NCc2cccnc2)cc1,?,21.9%[10 µM],11.2µM*,?,5.2%,4.9%
SMILES,LMNA splice mod,HTT ATP protect,HTT aggregate,HPGD block,ALDH1A1 block,KDM4E inh
COCC(=O)N(Cc1cc2ccccc2[nH]c1=O)c1ccc(OC)cc1,3.6%,-4.8%[0.074 µM],-8.4%,-20.4%,31.6µM*,-28.1%
Cc1occc1C(=O)N1CCN(C(c2ccccc2)c2ccccc2)CC1,-20.0%,-16.8%[10 µM],20µM*,-22.0%,?,-14.1%
O=C(CCC(=O)N1CCN(c2ccccc2)CC1)Nc1nnc(C2CCCCC2)s1,.,5.9%[10 µM],9.7%[9.22 µM],.,.,-4.8%
CC(=O)Oc1ccc(N2C(=O)C3C4C=CC(CO)(O4)C3C2=O)cc1 (stereo not drawn),7.7%,-21.8%,?,22.4µM*,0.708µM*,-4.8%
O=[N+]([O-])c1ccc(O)c(-c2nn[nH]n2)c1,5.7%,23.6%,1.4%,-27.5%,1.3%,0.398µM*
CN(C)CCOc1nc(-c2ccccc2)nc2c1oc1ccccc12,?,-44.3%,22.4µM*,-16.5%,-0.2%,-5.1%
S=c1[nH]nc(Cc2cccs2)n1-c1cccc2ccccc12,7.6%,28.5%[10 µM],12.0%,25.1µM*,-4.8%,?
Cc1ccccc1CS(=O)(=O)Cc1ccc(C(=O)NCc2ccc(F)cc2)o1,-4.2%[46 µM],.,.,.,.,.
O=C(O)c1ccc(-c2cccc([N+](=O)[O-])c2)o1,.,17.9%[10 µM],4.9%[9.22 µM],.,.,-1.0%
O=c1c2ccccc2nc(COc2ccccc2)n1/N=C/c1ccc(O)c(O)c1,.,-17.7%[10 µM],-5.9%[9.22 µM],.,.,?
CCc1ccc2[nH]c(=O)c(CN(Cc3ccccc3OC)Cc3nnnn3Cc3ccco3)cc2c1,?,-2.5%[10 µM],?,-14.9%,25.1µM*,?
CCOC(=O)N/N=C1/C[C@@H](O)[C@@H](O)[C@@H]2[C@@H]3C(=O)N(c4cccc(Oc5ccccc5)c4)C(=O)[C@H]3CC[C@H]12,.,0.6%[10 µM],.,.,5.7%[13.5 µM],.
COc1ccc(Cn2nnnc2CN(Cc2cc3ccc(C)cc3[nH]c2=O)C2CCCC2)cc1,?,-29.6%,-6.5%[9.22 µM],-5.1%,22.4µM*,?
O=C(CC(=O)c1cccc([N+](=O)[O-])c1)Nc1ccccc1Cl,.,15.9%,25.7%,.,3.55µM*,-1.3%
c1ccc(-c2nnc3n2-c2ccccc2SC3)cc1,.,-5.8%[10 µM],-16.4%[9.22 µM],.,.,7.4%
CCOC(=O)c1ccc(NS(=O)(=O)c2ccc(Cl)nc2)cc1,?,-2.6%,0.8%,.,-7.8%,?
COc1ccc(CC(=O)Nc2cc(C)ccc2O)cc1OC,.,21.8%[10 µM],9.7%[9.22 µM],.,.,10.3%
COc1ccc(-c2nc3cnc(N4CCOCC4)nc3n(CCC#N)c2=O)cc1,.,0.7%,.,-12.8%,?,.
CN1/C(=C\C(=S)NC(=O)c2cccc(Br)c2)C(C)(C)c2ccccc21,?,17.9%[10 µM],-30.5%,.,1µM*,-9.6%
COCCCNC(=O)c1ccc(N2CCOCC2)c(NS(=O)(=O)c2ccc(OC)cc2)c1,-5.5%,-4.0%,-9.3%,-6.8%,?,-3.1%
O=C(CSc1ccc(F)cc1)N1CCC(c2nc3ccccc3s2)CC1,12.4%,-66.7%,-0.9%,-21.2%,7.08µM*,0.6%
CCOC(=O)CSc1nc2c(sc(=S)n2-c2ccc(OCC)cc2)c(=O)[nH]1,.,-5.1%,-9.0%,.,?,0.0%
COc1ccccc1NS(=O)(=O)c1cc(NC(=O)c2sccc2C)ccc1N1CCOCC1,.,17.8%[10 µM],26.5%[9.22 µM],.,.,-22.2%
